An excerpt weighted towards active compounds, which were near 2.3% of everything screened.
VDR inh: blocks the human vitamin D receptor; P11473; 0.93% of 400,000 active; Potency, µM, for inactives: max response, negative = inhibition, hits mostly inhibitors; VDR-SRC2-3 peptide fluorescence polarization, 2 h; also: potency is read from the fitted curve at half-maximal effect; % is scaled to controls: 0 for no effect and ±100 for the full control effect
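Fluorescence polarization assay measuring small-molecule disruption of VDR binding to the coregulator peptide SRC2-3. Compounds were pin-transferred (23 nl) into the reagent mix and incubated 2 h at room temperature before reading.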
HttQ103 aggreg: reduces HttQ103-GFP aggregates in PC12 cells | 1.1% of 220,000 active | PC12 HttQ103-GFP aggregates, Acumen cytometry, 40 h | Potency, µM (top dose mostly 46.1 µM), without a hit: at the highest dose activity change, negative = inhibition, actives largely listed as inhibitors | AID 1688; also: potency is read from the fitted curve at half-maximal effect; % is scaled to controls: 0 for no effect and ±100 for the full control effect; nearly all actives have a fitted effect of over 60% in size
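Steps: seed 1500 PC12 HTTQ103-GFP cells/well; add tebufenozide, 100 nM final; add compound titration; add ATPLite reagent; quantify GFP aggregates by laser scanning cytometry.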
RGS12 GoLoco inh: inhibitors of human Gai1-RGS12 GoLoco interaction (red fluorophore) | P63096 | Gai1:RGS12 GoLoco peptide FP, rhodamine, 10 min | Potency, µM (top dose mostly 61.6 µM), for inactives: at the highest dose activity, negative = inhibition, usual class: inhibitors | 0.44% of 230,000 active | AID 880; active = well fitted inhibition curve with a large enough effect, not every such curve was filed as active; inactive = no such curve, though single readings can be large or run the other way; also: potency is read from the fitted curve at half-maximal effect; % is scaled to controls: 0 for no effect and ±100 for the full control effect; nearly all actives have a fitted effect of over 30% in size
Target sequence (P63096 whole entry, looked up): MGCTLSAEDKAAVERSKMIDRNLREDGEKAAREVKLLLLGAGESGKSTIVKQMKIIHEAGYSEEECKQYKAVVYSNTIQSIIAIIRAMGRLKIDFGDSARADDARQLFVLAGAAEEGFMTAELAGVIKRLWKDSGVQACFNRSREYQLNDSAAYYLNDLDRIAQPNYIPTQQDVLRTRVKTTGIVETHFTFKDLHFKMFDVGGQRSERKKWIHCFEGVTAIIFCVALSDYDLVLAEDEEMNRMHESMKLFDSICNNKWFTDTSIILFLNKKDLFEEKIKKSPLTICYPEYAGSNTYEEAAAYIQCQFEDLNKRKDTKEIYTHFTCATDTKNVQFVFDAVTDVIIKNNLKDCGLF
JMJD2E inh: JMJD2E (human) inhibition; B2RXH2; JMJD2E catalytic domain, FDH-coupled NADH fluorescence (FDH is formaldehyde dehydrogenase); Potency, µM (series often up to 57.1 µM), inactives show top-dose activity change, negative = inhibition, usual class: inhibitors; 1.6% of 230,000 active; AID 2147; active = well fitted inhibition curve with a large enough effect, not every such curve was filed as active; inconclusive = small, poorly fitted or top-dose-only effect, or another doubt; inactive = no such curve, though single readings can be large or run the other way;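 also: potency is read from the fitted curve at half-maximal effect; 0% = wells with enzyme and -100% = buffer wells without enzyme; nearly all actives have a fitted effect of over 50% in size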
Target sequence (B2RXH2 1-337 limits assumed): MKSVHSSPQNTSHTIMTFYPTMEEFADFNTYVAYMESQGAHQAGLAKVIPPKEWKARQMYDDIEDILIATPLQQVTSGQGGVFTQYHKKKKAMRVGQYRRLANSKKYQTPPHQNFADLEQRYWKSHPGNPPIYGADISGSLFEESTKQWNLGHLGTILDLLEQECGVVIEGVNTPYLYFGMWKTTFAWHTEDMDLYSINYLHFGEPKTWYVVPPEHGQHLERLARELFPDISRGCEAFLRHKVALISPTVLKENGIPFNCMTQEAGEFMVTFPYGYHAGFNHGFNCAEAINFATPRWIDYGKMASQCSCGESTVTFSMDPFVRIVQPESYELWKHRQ
HTT ATP protect: cytoprotection in Huntington HTT-Q103 PC12 cell model | PC12 HTT-Q103 induced, cytoprotection, ATP luminescence, 40 h | Potency, µM (series often up to 56.4 µM), for inactives: cytoprotection (ATP increase), hits mostly activators | 0.14% of 230,000 active; also: potency is read from the fitted curve at half-maximal effect; % of control where 0% means no effect; nearly all actives have a fitted effect of over 45% in size
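Huntington model: PC12 line, ecdysone-inducible HTTQ103 exon1–GFP, tebufenozide 100 nM. Test articles in a dose series. Endpoint luminescence from cellular ATP.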
Coupling enz: inhibits coupling enzyme system, counter-screen for aldolase hits | coupling enzyme system counterscreen, AmpLite Red fluorescence | activity change, negative = inhibition, % at 58.2 µM, hits read low | 0.67% of 290,000 active; in the data active = activity change below about -30%; also: % is scaled to controls: 0 for no effect and ±100 for the full control effect
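Counterscreen lacking aldolase: glyceraldehyde-3-phosphate coupling-enzyme reagent preincubated 10 min at RT with compound (at 57.5 uM final), then substrate/coupling system with AmpLite Red added; fluorescence read at 525/598 nm after 20 min RT.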
* = called active by the depositor; [ ] = another dose, or the depositor's remark. Unless noted, calls follow the shape of the dose curve; as a rule, active = well fitted curve in the direction sought with a large enough effect; inconclusive = small, poorly fitted or top-dose-only effect, or another doubt; inactive = no such curve, though single readings can be large; an effect the other way counts as inactive or inconclusive.

What do the screens show for `O=C(Nc1cccc2[nH]ncc12)c1ccc(F)cc1`?
VDR inh: 2.3%; HttQ103 aggreg: 5.01µM*; RGS12 GoLoco inh: 7.4%; JMJD2E inh: 18.7%; HTT ATP protect: -15.5%; Coupling enz: -1.3

How did O=C(Nc1ccc(N2CCOCC2)c(F)c1)c1ccncc1 do in these assays?
VDR inh: 3.1%; HttQ103 aggreg: 2.24µM*; RGS12 GoLoco inh: 5.1%; JMJD2E inh: -4.1%; HTT ATP protect: -22.5%; Coupling enz: -1.2

Results for CC(C)(C)C1CCC2(CC1)CCN(CCCN1CCOCC1)CC2 ?
RGS12 GoLoco inh: 1.8%[14.2 µM]; HTT ATP protect: -3.8%[10 µM]

How did Cc1ccc(NC(=S)NNC(=O)c2nn(C)cc2Cl)cc1 do in these assays?
VDR inh: 9.2%; HttQ103 aggreg: -8.6%; RGS12 GoLoco inh: 10.6%; JMJD2E inh: 20µM*; HTT ATP protect: -53.2%; Coupling enz: 2.0

How did S=C(NNc1ccnc2cc(Cl)ccc12)Nc1ccc(Cl)cc1Cl do in these assays?
VDR inh: 79.4µM*; HttQ103 aggreg: -30.5%[9.22 µM]; RGS12 GoLoco inh: 27.4%; JMJD2E inh: inconclusive; HTT ATP protect: 24.6%[10 µM]; Coupling enz: -0.9

Results for CC1=C(C)C(=O)N(c2ccccn2)C1=O ?
VDR inh: -3.8%; HttQ103 aggreg: 3.1%; RGS12 GoLoco inh: -13.4%; JMJD2E inh: -1.3%; HTT ATP protect: -9.8%[10 µM]; Coupling enz: 0.6

What do the screens show for `COc1ccc(C(=O)N2CCC(c3nc(-c4ccc(S(=O)(=O)N5CCCC5)cc4)no3)CC2)cc1`?
VDR inh: 3.9%

Results for Cc1ccccc1Nc1cc(C(=O)NCc2cccs2)c2ccccc2n1 ?
VDR inh: -11.4%

What do the screens show for `CCOc1ccc(C(=O)C(CCC(CN(C)C)C(=O)c2ccc(OCC)cc2)CN(C)C)cc1` (stereo unspecified)?
VDR inh: inconclusive; HttQ103 aggreg: inconclusive; RGS12 GoLoco inh: -0.9%; JMJD2E inh: -2.5%; HTT ATP protect: -42.6%[10 µM]; Coupling enz: -0.5

Results for COc1ccc(-n2nc(C(=O)NCC(=O)N3CCCCCC3)c3ccccc3c2=O)cc1 ?
VDR inh: 1.1%; Coupling enz: 0.6

Results for CCCCCn1c(=N)c(S(=O)(=O)c2ccccc2)cc2c(=O)n3ccccc3nc21 ?
VDR inh: -8.6%

What do the screens show for `Cc1ccc(-n2c(Cl)c(Cl)nc(Cl)c2=O)cc1`?
VDR inh: inconclusive; HttQ103 aggreg: 4.47µM*; RGS12 GoLoco inh: 2µM*; JMJD2E inh: -21.8%; Coupling enz: -0.4

How did CCOc1ccc(NCC(=O)N/N=C/C=C/c2ccccc2)cc1 do in these assays?
VDR inh: -5.2%; HttQ103 aggreg: 16.9%; RGS12 GoLoco inh: 9.1%; JMJD2E inh: -12.2%; HTT ATP protect: 0.3%[10 µM]; Coupling enz: -1.5

What do the screens show for `Cc1ccccc1-c1nc2c(=O)n(C)c(=O)nc-2n(C)n1`?
VDR inh: -22.1%

How did CN1/C(=N\O)c2cccc3cccc1c23 do in these assays?
VDR inh: inconclusive; HttQ103 aggreg: inconclusive; RGS12 GoLoco inh: -4.6%; JMJD2E inh: inconclusive; HTT ATP protect: -24.1%; Coupling enz: -47.1*

How did CC(C)C(=O)Nc1ccc(N2CCCC2)cc1 do in these assays?
VDR inh: 11.6%; HttQ103 aggreg: 3.3%; RGS12 GoLoco inh: 4.6%; JMJD2E inh: -28.1%; HTT ATP protect: 1.5%; Coupling enz: -32.0*

How did COc1ccc(-c2nc(CSCC(=O)N3CCN(c4ccccc4)CC3)c(C)o2)cc1 do in these assays?
VDR inh: 2.4%

What do the screens show for `CCNc1ccc(C(=O)O)cc1N`?
VDR inh: 79.4µM*; HttQ103 aggreg: inconclusive; RGS12 GoLoco inh: -63.0%; JMJD2E inh: inconclusive; HTT ATP protect: 9.3%[10 µM]; Coupling enz: 0.3

Results for Cc1ccccc1-c1cc(C(=O)Nc2sc(C(=O)OC(C)C)c(C)c2C#N)c2ccccc2n1 ?
VDR inh: inconclusive; HttQ103 aggreg: 4.47µM*; RGS12 GoLoco inh: 27.0%; JMJD2E inh: inconclusive; HTT ATP protect: -37.7%; Coupling enz: 11.2

How did CC1CN(Cc2c(O)ccc3c(=O)c(-c4ccccc4)coc23)CC(C)O1 (stereo unspecified) do in these assays?
VDR inh: -6.3%; HttQ103 aggreg: -28.3%[9.22 µM]; RGS12 GoLoco inh: 8.1%; JMJD2E inh: 2.0%; HTT ATP protect: -28.0%[10 µM]; Coupling enz: 3.3

What do the screens show for `COc1ccc(C(=O)OCCCc2cc3ccccc3c(=O)o2)cc1`?
VDR inh: -9.5%

How did CCCCCOC(=O)c1[nH]c2c(c1C)C(=O)CC(c1ccco1)C2 (stereo unspecified) do in these assays?
VDR inh: 79.4µM*; HttQ103 aggreg: -17.4%; RGS12 GoLoco inh: -7.1%; JMJD2E inh: 0.9%; HTT ATP protect: -37.7%; Coupling enz: -5.1

Results for COc1ccccc1Nc1ncc(C(=O)N2CCC(C(N)=O)CC2)c2ccccc12 ?
VDR inh: 5.9%; HttQ103 aggreg: 6.5%; RGS12 GoLoco inh: 3.8%; JMJD2E inh: -0.8%; HTT ATP protect: -17.7%[10 µM]; Coupling enz: -34.2*

How did N#Cc1nc(-c2ccc(F)cc2)oc1NCCN1CCOCC1 do in these assays?
VDR inh: -1.1%; HttQ103 aggreg: -19.3%; RGS12 GoLoco inh: 3.5%; JMJD2E inh: inconclusive; HTT ATP protect: -34.6%[10 µM]; Coupling enz: -0.1

How did Cc1nn(C)cc1/C=N/NC(=S)Nc1ccccc1 do in these assays?
VDR inh: 89.1µM*; HttQ103 aggreg: 18.7%; RGS12 GoLoco inh: 3.0%; JMJD2E inh: inconclusive; HTT ATP protect: -25.9%; Coupling enz: -1.8

How did CC(=O)N/C(=C/c1ccc2c(c1)OCO2)C(=O)NCC(=O)O do in these assays?
VDR inh: -13.1%; HttQ103 aggreg: 3.16µM*; RGS12 GoLoco inh: 6.0%; JMJD2E inh: inconclusive; Coupling enz: 1.2

Results for CN(C)S(=O)(=O)c1cccc(C(=O)Nc2cc(S(=O)(=O)N3CCOCC3)ccc2N2CCCC2)c1 ?
VDR inh: 44.7µM*

How did COc1ccccc1CC(=O)N1CCN(c2cccc(C(F)(F)F)c2)CC1 do in these assays?
VDR inh: -15.7%; HttQ103 aggreg: 12.6µM*; RGS12 GoLoco inh: -1.1%; JMJD2E inh: 0.8%; HTT ATP protect: 11.2%[10 µM]; Coupling enz: -1.3

Results for Cc1cc2cc(CNC(=O)c3ccc(Br)o3)ccc2n1C ?
VDR inh: 79.4µM*; HttQ103 aggreg: 7.2%[9.22 µM]; RGS12 GoLoco inh: -36.3%; JMJD2E inh: -22.7%; HTT ATP protect: 0.1%[10 µM]; Coupling enz: -24.1

Screens as filed in PubChem.
